In PubChem BioAssay (Tox21):
Results filed as inconclusive are left out. Unmarked numbers belong to inactive results. Active and inactive are the calls of the source. The call rests on the fitted dose curve.
On the % scale 0 is the no-effect control and ±100 the full control effect.

Assay: qHTS assay to identify small molecule agonists of the endoplasmic reticulum stress response signaling pathway - cell viability counter screen (AID 1159517); further: nearly all actives have a fitted effect of over 50% in size
Conditions: ESRE-bla HeLa viability, CellTiter-Glo luminescence, 5 h; series mostly up to 61 µM
Text: U.S. Tox21 Program National Center for Advancing Translational Sciences [NCATS] NIH Chemical Genomics Center [NCGC] U.S. Environmental Protection Agency [EPA] National Institutes of Environmental Health Sciences [NIEHS] National Toxicology Program [NTP] U.S. Food and Drug Administration [FDA] Tox21 Assay Overview: Endoplasmic Reticulum (ER) plays an important role in cellular signaling, protein folding/maturation, stress response, lipid biosynthesis, calcium storage and release etc. Under stress conditions, proteins in ER misfold or unfold, and leading to the expression of ER stress responsive genes. ER stress has been associated with a variety of pathophysiological conditions such as cancer, inflammation, neurodegenerative diseases, diabetes, ischemic heart disease etc. To identify the compounds that induce ER stress response, an ER stress reporter cell line, CellSensor ESRE-bla HeLa (Life Technologies, Carlsbad, CA) containing a beta-lactamase reporter gene under control of the Endoplasmic reticulum Stress Response Element (ESRE) was used to screen Tox21 10K compound library. The cytotoxicity of the Tox21 compound library against the ESRE-bla HeLa cell line was tested in parallel by measuring cell viability using the CellTiter-Glo assay in the same wells.
Tox21 Assay Protocol Summary: ESRE-bla HeLa cells were dispensed at 1,500 cells/6 uL of assay medium per well into black wall/clear-bottom 1536-well plates using a Multidrop Combi (ThermoFisher Scientific, Waltham, MA) dispenser. After the assay plates were incubated at 37 C and 5% CO2 for an overnight, 23 nL of compounds dissolved in DMSO, positive controls or DMSO only was transferred to the assay plate by a Pintool station (Kalypsys, San Diego, CA). The assay plates were incubated at 37 C and 5% CO2 for 5 hr. One uL of LiveBLAzer B/G FRET substrate (Life Technologies) was added using a FRD (Flying Reagent Dispenser, Aurora Discovery, San Diego, CA) and the plates were incubated at room temperature for 2 hr. Fluorescence intensity (405 nm excitation, 460 nm and 530 nm emissions) was measured using an Envision plate reader (PerkinElmer, Shelton, CT). For cytotoxicity, 4 ul/well of CellTiter-Glo reagent was added into the assay plates using an FRD. After 30 min incubation at room temperature, the luminescence intensity was measured using a ViewLux plate reader (PerkinElmer).
With `CC(=O)OCC(=O)[C@@]12OC(C)(C)O[C@@H]1C[C@H]1[C@@H]3C[C@H](F)C4=CC(=O)C=C[C@]4(C)[C@@]3(F)[C@@H](O)C[C@@]12C` the outcome was “inactive”. In the case of `CN1CCN(c2c(F)cc3c(=O)c(C(=O)O)cn4c3c2OCN4C)CC1`, the outcome is reported as “inactive”. In the case of `CCCCCCCC/C=C\CCCCCCCC(=O)OC(CO)CO`, the outcome is reported as “inactive”. With `CO[C@@]12[C@H](COC(N)=O)C3=C(C(=O)C(C)=C(N)C3=O)N1C[C@@H]1N[C@@H]12` the outcome was “inactive”. For `O=C(CS)OCCOC(=O)CS`, the outcome was “inactive”. With `CC1(C)C(=O)N(Br)C(=O)N1Cl` the outcome was “inactive”. For `CCC(=O)Oc1ccc(/C(CC)=C(\CC)c2ccc(OC(=O)CC)cc2)cc1`, the outcome was “inactive”. For `CCCCC(=O)O[C@]1(C(=O)CO)[C@@H](C)C[C@H]2[C@@H]3CCC4=CC(=O)C=C[C@]4(C)[C@@]3(F)[C@@H](O)C[C@@]21C`, the outcome was “inactive”. In the case of `CCCCC(CC)C(=O)OCCOCCOCCOCCOC(=O)C(CC)CCCC` (stereo not given), the outcome is reported as “inactive”. With `O=C(CCC1CCN(Cc2ccccc2)CC1)c1ccc2c(c1)NCCCC2` the outcome was “inactive”. For `O=C(N[C@@H](c1ccccc1)[C@@H]1CCCCN1)c1cccc(C(F)(F)F)c1Cl`, the outcome was “inactive”. In the case of `Cc1ccnc2ccccc12`, the outcome is reported as “inactive”. With `CCC(C)(O)CCC=C(C)C` (stereo not given) the outcome was “inactive”. For `COC(OC)(C(=O)c1ccccc1)c1ccccc1`, the outcome was “inactive”. For `O=S1OCCO1`, the outcome was “inactive”. In the case of `CO[Si](C)(OC)OC`, the outcome is reported as “inactive”. For `O=C(CCCCCCCCC#CI)Oc1ccccc1`, the outcome was “inactive”. With `O=C(N/N=C/c1ccc([N+](=O)[O-])o1)c1ccc(O)cc1` the outcome was “inactive”. For `C[C@]12CCC(=O)C=C1C=C[C@@H]1[C@@H]2CC[C@@]2(C)[C@H]1CC[C@@]21CCC(=O)O1`, the outcome was “inactive”. With `CCCOCCOCCO` the outcome was “inactive”. For `NCC1CCCC(CN)C1` (stereo not given), the outcome was “inactive”. In the case of `N#C/C(=C1\SCC(c2ccccc2Cl)S1)n1ccnc1` (stereo not given), the outcome is reported as “inactive”. In the case of `CCn1nc(C)c2c1C(=O)NCC(c1ccc(O)cc1)=N2`, the outcome is reported as “inactive”. For `COC(=O)[C@@H]1CC2=CC(=O)CC[C@]2(C)[C@@]23O[C@@H]2C[C@@]2(C)[C@@H](CC[C@@]24CCC(=O)O4)[C@H]13`, the outcome was “inactive”. With `CC(CCc1ccc2c(c1)OCO2)NN` (stereo not given) the outcome was “inactive”. With `CCCCC1C(=O)N(c2ccccc2)N(c2ccc(O)cc2)C1=O` (stereo not given) the outcome was “inactive”. In the case of `CCCOc1ccc(S(=O)(=O)N2CCN(CC)CC2)cc1-c1nc2c(CC)n(Cc3ccccn3)nc2c(=O)[nH]1`, the outcome is reported as “inactive”. For `COc1cc2c(cc1OC)-c1cc(=Nc3c(C)cc(C)cc3C)n(C)c(=O)n1CC2`, the outcome was “inactive”. With `CCCCN(CCCC)C(=S)SSC(=S)N(CCCC)CCCC` the outcome was “inactive”. For `CC1=C(C=O)C(C)(C)CCC1`, the outcome was “inactive”. For `[O]=[Bi]`, the activity change, negative = cytotoxicity was 9.83% [at 6.95 µM]. For `CC(C)(C)CC(C)(C)c1ccc(OCCO)cc1`, the outcome was “inactive”. With `CN(C(=O)C(Cl)Cl)c1ccc(OC(=O)c2ccco2)cc1` the outcome was “inactive”. With `CNCCCC1c2ccccc2C=Cc2ccccc21` the outcome was “inactive”. For `CCCCCCCCCCCCCCC[C@H](O)[C@@H](N)CO`, the outcome was “inactive”. In the case of `OCC1CC=CCC1` (stereo not given), the outcome is reported as “inactive”. For `CC1(C)C2=CCCC(C)(C)[C@]23CC[C@H]1C3`, the outcome was “inactive”. In the case of `CC(CCO)CCc1ccccc1` (stereo not given), the outcome is reported as “inactive”. For `CC1=NN(c2ccc(C(=O)O)cc2)C(=O)C1`, the outcome was “inactive”. With `CC(C)(CCl)c1ccccc1` the outcome was “inactive”.
